# Data as given in ChEMBL document CHEMBL1961873, “Compounds: GSK PKIS; Assays: Nanosyn kinase panel” (2012).
# Experiments:
# [1] = target: T1, Ephrin type-B receptor 2 (Homo sapiens) (UniProt P29323); conditions: at 1 µM
# T1 sequence (whole entry): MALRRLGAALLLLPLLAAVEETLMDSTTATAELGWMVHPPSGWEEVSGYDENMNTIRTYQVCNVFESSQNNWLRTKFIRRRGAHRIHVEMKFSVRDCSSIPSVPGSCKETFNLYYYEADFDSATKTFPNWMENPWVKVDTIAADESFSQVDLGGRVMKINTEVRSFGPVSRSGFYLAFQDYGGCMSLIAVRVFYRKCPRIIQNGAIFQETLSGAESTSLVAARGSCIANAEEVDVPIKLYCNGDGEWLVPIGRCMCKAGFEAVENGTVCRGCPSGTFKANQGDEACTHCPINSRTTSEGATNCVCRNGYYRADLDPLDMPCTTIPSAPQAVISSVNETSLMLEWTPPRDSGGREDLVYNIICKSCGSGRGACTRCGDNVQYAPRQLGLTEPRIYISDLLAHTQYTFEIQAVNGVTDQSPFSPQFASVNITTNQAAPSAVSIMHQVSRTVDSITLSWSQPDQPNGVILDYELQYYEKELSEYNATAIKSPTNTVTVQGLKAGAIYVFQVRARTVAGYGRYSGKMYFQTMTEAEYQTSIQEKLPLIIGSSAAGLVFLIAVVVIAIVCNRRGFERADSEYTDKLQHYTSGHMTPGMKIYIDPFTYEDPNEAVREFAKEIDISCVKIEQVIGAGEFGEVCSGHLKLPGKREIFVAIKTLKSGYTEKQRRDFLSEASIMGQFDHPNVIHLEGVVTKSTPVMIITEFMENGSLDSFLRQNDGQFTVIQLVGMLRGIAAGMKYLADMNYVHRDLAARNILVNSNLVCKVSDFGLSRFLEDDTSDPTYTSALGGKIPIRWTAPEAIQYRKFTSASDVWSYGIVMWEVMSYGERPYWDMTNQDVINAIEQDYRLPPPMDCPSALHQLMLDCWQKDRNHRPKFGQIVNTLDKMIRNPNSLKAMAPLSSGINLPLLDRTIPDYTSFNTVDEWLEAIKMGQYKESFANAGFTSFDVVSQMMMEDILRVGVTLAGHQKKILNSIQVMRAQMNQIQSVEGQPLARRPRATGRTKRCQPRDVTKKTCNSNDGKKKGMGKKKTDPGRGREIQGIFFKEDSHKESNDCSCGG
# [2] = target: T2, Ephrin type-B receptor 3 (Homo sapiens) (UniProt P54753); conditions: at 0.1 µM
# T2 sequence (whole entry): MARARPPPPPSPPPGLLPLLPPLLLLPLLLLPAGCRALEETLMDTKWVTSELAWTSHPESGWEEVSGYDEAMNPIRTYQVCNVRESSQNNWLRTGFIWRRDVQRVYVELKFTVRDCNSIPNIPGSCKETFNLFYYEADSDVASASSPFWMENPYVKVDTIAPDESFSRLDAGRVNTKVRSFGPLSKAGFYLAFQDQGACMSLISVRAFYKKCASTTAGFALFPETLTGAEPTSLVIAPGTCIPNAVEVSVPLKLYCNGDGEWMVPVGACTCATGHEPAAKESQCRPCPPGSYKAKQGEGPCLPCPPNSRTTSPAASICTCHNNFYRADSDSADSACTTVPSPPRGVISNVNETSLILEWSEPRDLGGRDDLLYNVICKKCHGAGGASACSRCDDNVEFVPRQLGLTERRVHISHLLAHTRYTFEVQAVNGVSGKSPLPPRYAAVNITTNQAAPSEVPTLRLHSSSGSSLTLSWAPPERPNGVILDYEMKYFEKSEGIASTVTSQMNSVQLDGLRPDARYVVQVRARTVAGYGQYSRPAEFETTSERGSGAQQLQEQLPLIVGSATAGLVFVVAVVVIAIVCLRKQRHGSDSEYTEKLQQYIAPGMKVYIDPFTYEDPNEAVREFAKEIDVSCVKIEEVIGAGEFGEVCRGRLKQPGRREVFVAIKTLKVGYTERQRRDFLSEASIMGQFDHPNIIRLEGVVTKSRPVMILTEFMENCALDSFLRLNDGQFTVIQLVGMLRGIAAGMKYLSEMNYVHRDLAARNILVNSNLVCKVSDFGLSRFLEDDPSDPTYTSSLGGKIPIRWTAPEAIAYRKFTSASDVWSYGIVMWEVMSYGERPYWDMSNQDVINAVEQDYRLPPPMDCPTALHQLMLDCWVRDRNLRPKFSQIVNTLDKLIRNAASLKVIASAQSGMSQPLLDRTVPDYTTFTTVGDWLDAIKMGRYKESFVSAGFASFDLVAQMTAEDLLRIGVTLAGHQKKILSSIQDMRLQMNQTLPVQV
# [3] = target: T2, Ephrin type-B receptor 3 (Homo sapiens); conditions: at 1 µM
# [4] = target: T3, Ephrin type-B receptor 4 (Homo sapiens) (UniProt P54760); conditions: at 0.1 µM
# T3 sequence (whole entry): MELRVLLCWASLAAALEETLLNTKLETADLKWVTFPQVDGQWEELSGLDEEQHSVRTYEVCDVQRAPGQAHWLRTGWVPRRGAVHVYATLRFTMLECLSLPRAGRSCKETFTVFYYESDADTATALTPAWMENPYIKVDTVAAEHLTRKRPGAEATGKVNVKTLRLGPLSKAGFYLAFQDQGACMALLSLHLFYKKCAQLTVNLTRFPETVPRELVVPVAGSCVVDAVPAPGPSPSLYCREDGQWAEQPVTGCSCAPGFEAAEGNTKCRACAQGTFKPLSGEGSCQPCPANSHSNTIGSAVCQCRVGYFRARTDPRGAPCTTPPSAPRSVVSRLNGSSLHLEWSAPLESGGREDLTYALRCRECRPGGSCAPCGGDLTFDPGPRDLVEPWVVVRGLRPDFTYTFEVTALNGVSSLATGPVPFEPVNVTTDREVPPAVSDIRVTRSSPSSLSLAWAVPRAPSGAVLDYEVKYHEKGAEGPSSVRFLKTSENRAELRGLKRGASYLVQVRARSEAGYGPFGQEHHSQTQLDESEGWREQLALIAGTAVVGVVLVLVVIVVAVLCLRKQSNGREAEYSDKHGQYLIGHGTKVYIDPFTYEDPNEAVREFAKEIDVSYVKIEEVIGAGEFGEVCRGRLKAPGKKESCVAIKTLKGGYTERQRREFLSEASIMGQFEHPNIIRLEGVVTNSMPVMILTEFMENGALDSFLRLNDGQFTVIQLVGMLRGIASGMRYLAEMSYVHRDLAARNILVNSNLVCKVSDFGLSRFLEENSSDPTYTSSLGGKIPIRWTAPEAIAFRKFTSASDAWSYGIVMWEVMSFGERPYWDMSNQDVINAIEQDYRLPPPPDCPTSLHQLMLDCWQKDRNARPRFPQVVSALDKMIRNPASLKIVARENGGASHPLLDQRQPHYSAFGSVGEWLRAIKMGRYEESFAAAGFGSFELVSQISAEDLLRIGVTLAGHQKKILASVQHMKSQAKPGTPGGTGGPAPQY
# [5] = target: T3, Ephrin type-B receptor 4 (Homo sapiens); conditions: at 1 µM
# [6] = target: Receptor tyrosine-protein kinase erbB-2 (Homo sapiens) (UniProt P04626); conditions: at 0.1 µM
# [7] = target: Receptor tyrosine-protein kinase erbB-2 (Homo sapiens) (UniProt P04626); conditions: at 1 µM
# [8] = target: Receptor tyrosine-protein kinase erbB-4 (Homo sapiens) (UniProt Q15303); conditions: at 0.1 µM
# [9] = target: Receptor tyrosine-protein kinase erbB-4 (Homo sapiens) (UniProt Q15303); conditions: at 1 µM
# [10] = target: Tyrosine-protein kinase Fer (Homo sapiens) (UniProt P16591); conditions: at 0.1 µM;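 further: reported figures are averaged percent inhibition of FER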
# Chain of Tyrosine-protein kinase Fer (Homo sapiens) (P16591 whole entry, looked up): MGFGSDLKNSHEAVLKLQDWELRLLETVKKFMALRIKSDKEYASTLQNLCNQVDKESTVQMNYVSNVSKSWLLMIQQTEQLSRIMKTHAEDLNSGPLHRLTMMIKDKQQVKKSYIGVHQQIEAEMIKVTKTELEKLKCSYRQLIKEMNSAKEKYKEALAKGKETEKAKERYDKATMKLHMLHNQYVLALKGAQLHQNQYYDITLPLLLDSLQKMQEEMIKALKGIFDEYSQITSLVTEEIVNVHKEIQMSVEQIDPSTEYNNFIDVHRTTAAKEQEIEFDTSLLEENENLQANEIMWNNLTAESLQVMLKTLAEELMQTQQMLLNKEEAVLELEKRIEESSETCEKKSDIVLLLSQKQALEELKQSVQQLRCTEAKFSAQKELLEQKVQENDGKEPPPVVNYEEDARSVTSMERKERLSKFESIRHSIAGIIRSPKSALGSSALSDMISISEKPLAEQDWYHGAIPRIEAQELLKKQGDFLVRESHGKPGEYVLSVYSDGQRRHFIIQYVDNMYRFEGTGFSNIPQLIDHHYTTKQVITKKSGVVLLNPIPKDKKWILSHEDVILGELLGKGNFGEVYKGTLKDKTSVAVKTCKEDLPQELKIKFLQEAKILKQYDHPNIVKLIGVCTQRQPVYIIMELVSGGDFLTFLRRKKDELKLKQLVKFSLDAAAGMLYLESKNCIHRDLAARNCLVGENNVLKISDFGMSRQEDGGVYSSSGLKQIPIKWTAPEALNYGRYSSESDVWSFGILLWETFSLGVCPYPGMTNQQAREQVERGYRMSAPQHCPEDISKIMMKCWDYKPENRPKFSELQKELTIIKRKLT
# Chain of Receptor tyrosine-protein kinase erbB-4 (Homo sapiens) (Q15303 whole entry): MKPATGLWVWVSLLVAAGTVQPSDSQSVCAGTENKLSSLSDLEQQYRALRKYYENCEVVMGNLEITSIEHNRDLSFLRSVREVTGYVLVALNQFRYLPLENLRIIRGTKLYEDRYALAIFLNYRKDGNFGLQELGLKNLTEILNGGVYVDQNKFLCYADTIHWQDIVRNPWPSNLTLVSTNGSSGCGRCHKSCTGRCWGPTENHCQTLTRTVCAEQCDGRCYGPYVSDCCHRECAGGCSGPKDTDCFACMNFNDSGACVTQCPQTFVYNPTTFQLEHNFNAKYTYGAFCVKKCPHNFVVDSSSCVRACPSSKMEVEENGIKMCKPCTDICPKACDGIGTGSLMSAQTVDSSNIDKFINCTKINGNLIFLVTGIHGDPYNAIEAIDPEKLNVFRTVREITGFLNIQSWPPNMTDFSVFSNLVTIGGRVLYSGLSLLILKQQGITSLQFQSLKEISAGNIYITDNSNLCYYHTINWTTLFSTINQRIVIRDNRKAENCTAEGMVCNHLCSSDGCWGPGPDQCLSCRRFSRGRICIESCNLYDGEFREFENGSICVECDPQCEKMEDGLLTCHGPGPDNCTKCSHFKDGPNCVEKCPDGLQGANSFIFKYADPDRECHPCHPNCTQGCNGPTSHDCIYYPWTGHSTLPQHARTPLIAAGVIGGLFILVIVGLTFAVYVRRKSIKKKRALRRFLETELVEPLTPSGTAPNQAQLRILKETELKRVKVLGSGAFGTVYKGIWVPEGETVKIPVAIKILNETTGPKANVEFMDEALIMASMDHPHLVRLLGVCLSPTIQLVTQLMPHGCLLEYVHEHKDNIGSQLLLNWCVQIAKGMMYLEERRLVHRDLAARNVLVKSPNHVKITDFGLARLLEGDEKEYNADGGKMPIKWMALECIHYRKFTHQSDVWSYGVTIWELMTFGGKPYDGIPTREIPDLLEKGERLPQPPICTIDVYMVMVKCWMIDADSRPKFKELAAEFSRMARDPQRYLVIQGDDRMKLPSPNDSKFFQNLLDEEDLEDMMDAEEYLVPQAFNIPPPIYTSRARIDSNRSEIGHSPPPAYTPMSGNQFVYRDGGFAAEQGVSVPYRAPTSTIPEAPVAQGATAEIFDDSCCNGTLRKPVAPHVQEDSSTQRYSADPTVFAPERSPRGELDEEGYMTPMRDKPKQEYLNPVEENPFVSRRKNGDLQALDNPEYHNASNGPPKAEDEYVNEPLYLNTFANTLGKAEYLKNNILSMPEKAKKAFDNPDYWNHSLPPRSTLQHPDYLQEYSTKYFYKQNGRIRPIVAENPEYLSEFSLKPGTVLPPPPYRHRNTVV
# Chain of Receptor tyrosine-protein kinase erbB-2 (Homo sapiens) (P04626 whole entry): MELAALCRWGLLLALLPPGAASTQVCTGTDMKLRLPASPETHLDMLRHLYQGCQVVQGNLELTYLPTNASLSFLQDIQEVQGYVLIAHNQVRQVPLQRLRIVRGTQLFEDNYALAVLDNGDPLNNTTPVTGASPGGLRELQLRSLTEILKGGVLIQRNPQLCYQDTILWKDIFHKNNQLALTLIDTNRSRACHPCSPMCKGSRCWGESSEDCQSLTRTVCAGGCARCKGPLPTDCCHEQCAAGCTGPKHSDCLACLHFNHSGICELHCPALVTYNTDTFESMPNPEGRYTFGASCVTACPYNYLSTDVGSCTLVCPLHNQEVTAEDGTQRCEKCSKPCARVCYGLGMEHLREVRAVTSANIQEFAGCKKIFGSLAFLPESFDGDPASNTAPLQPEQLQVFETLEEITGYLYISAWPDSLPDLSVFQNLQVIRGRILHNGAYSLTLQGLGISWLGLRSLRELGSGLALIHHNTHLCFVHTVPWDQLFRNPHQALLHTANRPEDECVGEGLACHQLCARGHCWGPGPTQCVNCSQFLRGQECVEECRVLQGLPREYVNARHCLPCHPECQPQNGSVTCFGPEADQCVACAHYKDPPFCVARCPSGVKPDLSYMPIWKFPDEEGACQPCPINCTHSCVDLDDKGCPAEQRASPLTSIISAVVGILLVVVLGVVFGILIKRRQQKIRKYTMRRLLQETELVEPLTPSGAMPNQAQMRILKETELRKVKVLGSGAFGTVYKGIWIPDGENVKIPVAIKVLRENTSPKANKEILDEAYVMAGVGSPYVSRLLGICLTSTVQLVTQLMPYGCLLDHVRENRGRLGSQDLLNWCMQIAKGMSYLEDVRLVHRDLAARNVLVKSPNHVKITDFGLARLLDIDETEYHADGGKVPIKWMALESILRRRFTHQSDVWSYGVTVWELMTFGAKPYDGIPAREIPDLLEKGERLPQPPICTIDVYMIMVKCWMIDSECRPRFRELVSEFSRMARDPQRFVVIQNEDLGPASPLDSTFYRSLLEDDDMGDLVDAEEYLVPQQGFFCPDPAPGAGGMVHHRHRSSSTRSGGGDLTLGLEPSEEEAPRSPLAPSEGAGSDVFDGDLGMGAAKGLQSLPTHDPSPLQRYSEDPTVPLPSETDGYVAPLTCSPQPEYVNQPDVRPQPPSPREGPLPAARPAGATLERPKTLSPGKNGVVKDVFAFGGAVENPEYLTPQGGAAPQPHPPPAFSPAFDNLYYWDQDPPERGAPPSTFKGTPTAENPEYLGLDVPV
SMILES,inhibition [1],inhibition [2],inhibition [3],inhibition [4],inhibition [5],inhibition [6],inhibition [7],inhibition [8],inhibition [9],inhibition [10]
Nc1ncnc2occ(-c3ccc(NC(=O)Nc4cccc(C(F)(F)F)c4)cc3)c12,78.2%,19.6%,68.2%,31.2%,84.4%,-0.01%,3.75%,8.79%,15.2%,2.94%
CCCN1CCC(Oc2cc(Nc3nc(Nc4cccc(F)c4C(N)=O)c4cc[nH]c4n3)c(OC)cc2Cl)CC1,13.7%,1.47%,-1.18%,-0.64%,0.69%,0.9%,1.3%,0.71%,0.3%,3.76%
NCc1ccc(-c2nc(-c3ccc(Cl)c(O)c3)c(-c3ccncc3)[nH]2)cc1,8.63%,5.47%,12.8%,3.82%,9.77%,-0.58%,-0.9%,11.1%,28.9%,0.8%
Nc1ncnc2occ(-c3ccc(NC(=O)Nc4cc(C(F)(F)F)cc(C(F)(F)F)c4)cc3)c12,68.2%,6.66%,27.9%,9.24%,41.4%,-1.28%,-3.43%,9.75%,5.89%,1.71%
COc1cc2ncn(-c3cc(OCc4ccccc4Cl)c(C(N)=O)s3)c2cc1OC,7.08%,2.15%,1.6%,0.55%,3.38%,-1%,2.47%,-1.93%,9.17%,2.47%
COc1ccc(-c2coc3ncnc(N)c23)cc1,7.88%,6.18%,5.65%,2.3%,3.43%,0.31%,-4.24%,9.06%,15.5%,6.86%
Nc1nc(-c2ccccn2)c(-c2ccc3ncccc3n2)s1,3.51%,2.99%,3.23%,2.74%,0.44%,1.34%,4.11%,7.11%,8.52%,0.93%
CC(=O)Nc1cccc(C#Cc2cncnc2Nc2ccc(OCc3cccc(F)c3)c(Cl)c2)n1,4.49%,-4.13%,-1.83%,-0.8%,0.82%,1.84%,0.35%,18.5%,62.8%,-0.09%
NS(=O)(=O)c1cccc(-c2ccc3c(NC(=O)C4CC4)n[nH]c3c2)c1,-0.57%,-3.25%,-3.05%,-1.93%,-1.01%,-3.46%,-5.29%,-3.96%,-3.93%,1.7%
CN(C)c1cc2c(Nc3ccc4nc(Cc5ccccc5)[nH]c4c3)ncnc2cn1,15.3%,4.07%,4.22%,4.92%,3.25%,20%,67.7%,101%,99.7%,5.55%
COc1ccc(COc2ccc(Cc3cnc(N)nc3N)cc2OC)cc1,8.3%,-1.18%,-4.82%,0.94%,3.27%,-1.55%,-2.79%,3.15%,3.43%,2.14%
CCn1c(-c2nonc2N)nc2cncc(C(=O)N3CCNCC3)c21,7.73%,3.36%,3.77%,2.94%,3.87%,38.2%,2.97%,9.03%,10.6%,1.53%
COc1cc(C)c(NC(=O)CN(C)C)cc1Nc1nc(Nc2cccc(F)c2C(N)=O)c2cc[nH]c2n1,8.75%,4.52%,0.2%,2.62%,1.31%,0.48%,-0.4%,10.4%,32.1%,81.8%
NS(=O)(=O)c1ccc(N/N=C2\C(=O)Nc3ccc(C(=O)NCCc4c[nH]cn4)cc32)cc1,16.2%,3.04%,0.13%,4.11%,6.29%,1.36%,1.09%,6.82%,7.51%,
CN1CCC(C(=O)Nc2n[nH]c3nnc(-c4ccccc4)cc23)CC1,3.41%,6.23%,4.08%,2.18%,1.12%,5.08%,14.2%,17.7%,24.2%,3.91%
CC1=C(C(=O)Nc2ccc3[nH]ncc3c2)C(c2ccc(Cl)c(Cl)c2)CC(=O)N1 (centres undefined),12.5%,3.28%,2.88%,1.18%,1.59%,0.3%,0.63%,8.29%,17.8%,1.45%
COc1ccc(-c2nn3ncccc3c2-c2ccnc(Nc3ccc(Cl)c(C(F)(F)F)c3)n2)cc1,10%,3.56%,4.88%,3.3%,-0.34%,3.66%,7.66%,16%,51.5%,1.3%
